# A selection: hits, their analogues and other compounds. The true share with any hit is near 6.6%.
# KB-3-1 cytotox: qHTS assay for MDR1-selective chemotherapeutics: Primary screen using the parental adenocarcinoma cell KB-3-1. 400,000 tested, 1.4% active. Potency, µM (doses to about 46.1 µM), actives largely listed as cytotoxic. KB-3-1 viability, CellTiter-Glo ATP luminescence, 72 h; note: % is set by controls: 0 for no effect and ±100 for the full control effect; nearly all actives have a fitted effect of over 60% in size
#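 Multi-concentration cytotoxicity screen in KB-3-1 cells grown in DMEM lacking phenol red with 10% FBS. After 72 h at 37 °C with compound, ATP-dependent luminescence was recorded.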
# HT1080-NT tox: qHTS for induction of synthetic lethality in tumor cells producing 2HG: qHTS for the HT-1080-NT fibrosarcoma cell line; HT-1080-NT fibrosarcoma viability, CellTiter-Glo ATP luminescence, 48 h; Potency, µM (series often up to 46.1 µM), without a hit: top-dose activity, negative = less viability, actives largely listed as cytotoxic; 360,000 tested, 1.6% active; AID 686970, 2013;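 note: NT is the 2HG producing partner of a matched IDH1 knockdown line; 0% = DMSO-treated cells and -100% = media-only wells without cells; nearly all actives have a fitted effect of over 55% in size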
#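 Luminescent CellTiter-Glo readout after 48 hours of compound exposure at 37 degrees C defined viability of HT-1080-NT cells. Activity was normalized to DMSO wells and cell-free media wells; concentration-response curves were fitted and assigned curve classes.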
# HT1080 IDH1KD tx: qHTS for induction of synthetic lethality in tumor cells producing 2HG: qHTS for the HT-1080-IDH1KD cell line; Potency, µM (top dose mostly 46.1 µM), without a hit: at the top dose activity, negative = toxicity, usual class: cytotoxic; HT-1080 IDH1 knockdown viability, ATP luminescence, 48 h; 360,000 tested, 2% active;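 note: 0% = DMSO wells and -100% = cell-free medium wells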
#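 Knockdown cells (IDH1KD HT-1080) received compounds 2 h after plating at 750 cells/well and were kept 48 h at 37 °C in 5% FBS RPMI. A CellTiter-Glo luminescence read gave % activity for curve fitting.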
# KB-V1 MDR tox: qHTS assay for MDR1-selective chemotherapeutics: Primary screen using the drug-selected MDR subline cells KB-V1 | KB-V1 MDR cells viability, CellTiter-Glo, 72 h | Potency, µM (top dose mostly 46.1 µM), usual class: cytotoxic | 400,000 tested, 3.4% active; note: % is set by controls: 0 for no effect and ±100 for the full control effect; nearly all actives have a fitted effect of over 60% in size
#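 Compound-treated KB-V1 multidrug-resistant cells, 72 h, 37 degrees C; viability by CellTiter-Glo. Fitted qHTS curves give the values.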
# TGFb SMAD3 inh: qHTS for Inhibitors of TGF-b; AID 588855, 2011; 410,000 tested, 1.2% active; Potency, µM (series often up to 46.1 µM), inactives show at the top dose activity, negative = inhibition, usual class: inhibitors; HepG2 CAGA-GFP TGF-b/SMAD3 reporter, GFP fluorescence, 18 h; TGF-beta stimulated, 500 pg/mL final; note: % is set by controls: 0 for no effect and ±100 for the full control effect; nearly all actives have a fitted effect of over 65% in size
#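 HEPG2 CAGA-GFP, 1000 cells/well; 2 h settle, 37 C; cpd via pin tool; TGF-b 500 pg/mL final; 18 h, 37 C; GFP imaging ex488/em500-530; %Activity normalised to -TGF-b and +DMSO controls; CRC fit, curve class.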
# HepG2 tox: qHTS for Inhibitors of TGF-b: Cytotox Counterscreen; HepG2 CAGA-GFP viability, ATP luminescence, 18 h; Potency, µM (titrated, usually from 46.1 µM), inactives show top-dose activity change, negative = cytotoxicity, actives largely listed as cytotoxic; 410,000 tested, 0.76% active; AID 588856, 2011
#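 HepG2 CAGA-GFP cells (1000/well, DMEM with 1% FBS) received compound, then TGF-beta at 500 pg/mL final, and were incubated 18 hours at 37 degrees C. Viability was read by CellTiter-Glo luminescence. Media-only wells were set as complete cell-killing and DMSO as no toxicity.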
# * marks the source's active call; other numbers are inactive results; i = inactive; ? = inconclusive; . = not tested or not shown; ! = a repeat was not active. Calls come from the whole dose curve; as a rule, active = well fitted curve in the direction sought with a large enough effect; inconclusive = small, poorly fitted or top-dose-only effect, or another doubt; inactive = no such curve, though single readings can be large; an effect the other way counts as inactive or inconclusive. Potency is the fitted concentration of half-maximal effect.
SMILES,KB-3-1 cytotox,HT1080-NT tox,HT1080 IDH1KD tx,KB-V1 MDR tox,TGFb SMAD3 inh,HepG2 tox
CN(c1ccccc1)S(=O)(=O)c1ccc(Cl)c(C(=O)OCC(=O)c2c(N)n(C)c(=O)n(C)c2=O)c1,i,-16%,-13%,?,?,-15%
Cc1ccc(NC(=O)CC2OC(=O)c3ccccc32)cc1S(=O)(=O)N1CCCCCC1 (stereo not drawn),i,2%,5%,i,-17%,-4%
Cc1nc(-c2ccc(Cl)cc2)sc1CCNC(=O)C(=O)Nc1ccc2c(c1)OCO2,i,.,.,i,13%,-3%
COc1ccc2c(C)c(CCC(=O)NCc3ccc(C)cc3)c(=O)oc2c1,i,.,.,i,-5%,-2%
CCOc1ccccc1C(=O)OCC(=O)Nc1cccc(S(=O)(=O)NC2=NCCCCC2)c1,i,2%,6%,i,-5%,-9%
Cc1nn(C)c(Oc2ccccc2)c1CCNS(=O)(=O)c1ccc(Cl)cc1,?,-25%,?,18µM*,-17%,-5%
O=C(Nc1sc2c(c1C(=O)O)CCCC2)c1ccc(F)cc1,?,?,?,i,-5%,-22%
CCOc1ccc(-c2nonc2NC(=O)c2oc3ccc(Br)cc3c2C)cc1,.,.,.,.,-19%,-24%
O=C1/C(=C/c2ccccc2F)SC(=S)N1CC(=O)N1CCCCC1c1cccnc1 (stereo not drawn),i,-2%,-10%,i,?,13µM*
COc1ccc(F)cc1S(=O)(=O)NCC(c1ccco1)S(=O)(=O)c1cccs1 (stereo not drawn),.,.,.,.,-29%,2%
Cc1c(Cc2ccccc2)sc(NC(=O)/C=C/c2cccc3ccccc23)c1C(N)=O,9.2µM*,13µM*,33µM*,?,-20%,-2%
Cc1cccc2sc(N(CCCN(C)C)C(=O)c3ccc(S(=O)(=O)N4CCc5ccccc5C4)cc3)nc12,?,?,?,i,8%,-30%
CCC/C=C/c1ccc(CN2C(CC(C)C)C(=O)N(Cc3cn(Cc4ccco4)nn3)CCS2(=O)=O)cc1 (stereo not drawn),?,?,?,?,16µM*,-88%
CCn1c(SCc2nc(CC(=O)Nc3ccccc3OC)no2)nnc1-c1cccs1,i,3%,4%,5.8µM*,2%,-6%
CCCCNC(=O)C1CCN(C(=O)N2CC(C)Oc3ccc(Cl)cc32)CC1 (stereo not drawn),i,.,.,i,-29%,-21%
COc1ccc(-c2nc3scc(-c4ccccc4)n3n2)cc1,?,2%,-19%,18µM*,19%,-33%
CN(C(=O)C1CCCN(c2ncnc3c2nc2n3CCCCC2)C1)c1cccc(Cl)c1 (stereo not drawn),?,?,?,?,?,-23%
O=C(Nc1ccc(Oc2c(F)c(F)c(F)c(F)c2F)cc1)OC1CCN2Cc3ccccc3N=C12 (stereo not drawn),8.2µM*,?,?,?,10µM*,10µM*
O=C1NC(c2ccccc2)=C(c2ccccc2)C1=O,i,18%,20%,i,16%,4%
COc1ccc(-c2noc(CSc3nnc(-c4ccccc4)n3C)n2)cc1,i,6%,-14%,15µM*!,-8%,-15%
CCc1cccc(CC)c1NC(=O)CSc1nc2ccc(N3C(=O)C4C5C=CC(C5)C4C3=O)cc2s1 (stereo not drawn),?,-18%,?,2.6µM*,?,-10%
CC(C)(C)n1ncc2c(=O)n(CC(=O)c3ccccc3)cnc21,i,-2%,3%,15µM*,?,7%
COc1ccc(OC)c2sc(N(CCCN(C)C)C(=O)CCS(=O)(=O)c3ccccc3)nc12,16µM*,-1%,?,?,?,-96%
CCOC(=O)c1[nH]c(C)c(C(=O)NCc2cccc(OC)c2)c1C,i,.,.,i,-9%,-14%
O=C(CSC(=S)N1CCCCC1)Nc1nc(-c2ccccc2)c(-c2ccccc2)o1,i,2%,1%,23µM*,1%,2%
SMILES,KB-3-1 cytotox,HT1080-NT tox,HT1080 IDH1KD tx,KB-V1 MDR tox,TGFb SMAD3 inh,HepG2 tox
Cc1ccc(NS(=O)(=O)c2cccc(C(=O)NC3CCN(Cc4ccccc4)CC3)c2)cc1,?,-5%,-30%,?,-17%,-39%
COc1ccc(NCC(=O)Nc2ccc(Cl)cc2C)c(OC)c1,i,?,16µM*,i,?,-64%
O=S(=O)(NCC(Nc1ccc(Cl)cc1)c1ccccc1)c1ccccc1 (stereo not drawn),?,?,?,18µM*!,?,16µM*!
CCCCn1c(NC(=O)c2ccccc2)c(C#N)c2nc3ccccc3nc21,?,8.9µM*,?,5.2µM*,?,-36%
Cc1cccc(N(C)C(=O)Cc2c(C(=O)O)[nH]c3ccccc23)c1,i,.,.,?,-13%,-9%
Cc1c(C(=O)Nc2ccc(F)c(Cl)c2)sc2nc3n(c(=O)c12)CCC3,i,.,.,?,?,-2%
COc1cc(NC(C)CCCN)c2ncccc2c1 (stereo not drawn),i,16µM*,?,i,?,-55%
CCOC(=O)c1c(C)n(C)c2ccc(OC)c(NC(=O)CN3CCC(C(=O)OCC)CC3)c12,i,13%,13%,?,-16%,-24%
O=C(NCC(c1ccco1)N1CCCC1)c1ccc(Cl)c(S(=O)(=O)N2CCc3ccccc32)c1 (stereo not drawn),2.3µM*,-25%,?,1.6µM*,?,-20%
O=C(Cn1ncc2c3ccccc3n(Cc3ccccc3)c2c1=O)NCCc1ccc(Cl)cc1,i,.,.,i,?,7%
C/C(CC(=O)Nc1ccc(Cl)cc1Cl)=N\NC(N)=S,i,10µM*,7.9µM*,i,?,-26%
CC(=O)Oc1c(C)c2c3c(c1OC(C)=O)[C@@H](C)CC[C@@H]3[C@@H](C)C[C@H]2C=C(C)C,i,-5%,-9%,?,-28%,-9%
Cc1ccc(C(=O)NN(C)c2nc3ccccc3nc2C(F)(F)F)cc1,5.8µM*,?,?,?,1%,-14%

# Screening data (PubChem)
